Test system: Vero E6 infected with SARS-CoV-2
Assay: inhibition of SARS-CoV-2 cytopathic effect; higher = more antiviral protection, active = above 15
Settings: 48 h

Measured: inhibition of SARS-CoV-2 cytopathic effect

Cc1ccc(Cl)c(OCC(O)CNC(C)(C)C)c1 (stereo not given) [bupranolol]
inactive: 1 nM 1.32% | 8.33 nM -0.4% | 100 nM -5.32% | 833.33 nM -1.98% | 10000 nM -0.94%

CCCCCCCCCCC(=O)O[C@H]1CC[C@H]2[C@@H]3CCC4=CC(=O)CC[C@]4(C)[C@H]3CC[C@]12C [Testosterone (undecanoate)]
inactive: 1 nM 1.81% | 8.33 nM 0.82% | 100 nM 0.37% | 833.33 nM 0.31% | 10000 nM 0.21%

CN1CCC(=C2c3ccccc3C=Cc3ccccc32)CC1 [cyproheptadine]
inactive: 1 nM 1.35% | 8.33 nM -0.26% | 100 nM -1.02% | 833.33 nM -0.75% | 10000 nM -4.89%

Cc1ccccc1C(C(=O)NC1CCCCC1)N(C(=O)Cn1ccnc1C)c1cccc(F)c1 (stereo not given)
inactive: 1 nM -0.81% | 8.33 nM -1.8% | 100 nM 0.77% | 833.33 nM 1.79% | 10000 nM -0.96%

O=C(O)c1ccc2c(c1)C(=O)N(c1cccc(Oc3ccc([N+](=O)[O-])cc3)c1)C2=O
inactive: 1 nM 1.34% | 8.33 nM 0.95% | 100 nM 0.59% | 833.33 nM 1.36% | 10000 nM -0.65%

CC(C)(C)NS(=O)(=O)c1cncc(-c2cc(F)c3nc(N)nn3c2)c1
inactive: 1 nM 3.23% | 8.33 nM 2.61% | 100 nM -1.19% | 833.33 nM 0.27% | 10000 nM 0.39%

O=C(/C=C/c1ccc2ccccc2n1)c1ccncc1
inactive: 1 nM -4.3% | 8.33 nM -0.71% | 100 nM -2.06% | 833.33 nM -1.46% | 10000 nM -3.51%

CCC1(C)CC(=O)NC1=O (stereo not given) [ethosuximide]
inactive: 1 nM -0.56% | 8.33 nM 1.45% | 100 nM 1.18% | 833.33 nM 1.39% | 10000 nM -4.8%

COC(=O)N[C@H](C(=O)N1CCC[C@H]1c1nc(-c2ccc3c(c2)O[C@@H](c2ccccc2)n2c-3cc3cc(-c4c[nH]c([C@@H]5CCCN5C(=O)[C@@H](NC(=O)OC)C(C)C)n4)ccc32)c[nH]1)C(C)C [elbasvir]
inactive: 1 nM 1.03% | 8.33 nM 1.52% | 100 nM 0.09% | 833.33 nM -1.19% | 10000 nM -4.27%

CC1(C)CC(=O)c2c(C(F)(F)F)nn(-c3ccc(C(N)=O)c(N[C@H]4CC[C@H](OC(=O)CN)CC4)c3)c2C1
inactive: 1 nM -1.61% | 8.33 nM 1.43% | 100 nM 2.1% | 833.33 nM -2.15% | 10000 nM -0.73%

N[C@@H](CCC(=O)N[C@@H](CS)C(=O)NCC(=O)O)C(=O)O [glutathione]
inactive: 1 nM 0.94% | 8.33 nM 0.93% | 100 nM 1.6% | 833.33 nM -0.69% | 10000 nM 1.39%

CCn1nc(C2CCN(C(=O)CCO)CC2)nc1-c1cnc(N)c(-c2nnc(C(C)(C)C)o2)n1
inactive: 1 nM -2.84% | 8.33 nM 1.6% | 100 nM 1.87% | 833.33 nM -2.41% | 10000 nM -1.94%

CC1(C)N=C(N)N=C(N)N1OCCCOc1cc(Cl)c(Cl)cc1Cl
inactive: 1 nM -1.05% | 8.33 nM 0.38% | 100 nM 0.21% | 833.33 nM 0.74% | 10000 nM -2.49%

C[C@H](N)[C@H](O)c1cccc(O)c1 [metaraminol]
inactive: 1 nM 5.57% | 8.33 nM 5.04% | 100 nM 2.34% | 833.33 nM 1.83% | 10000 nM 1.14%

CC(C)=CCC/C(C)=C/CNCCNC1C2CC3CC(C2)CC1C3 (stereo not given)
inactive: 1 nM 0.6% | 8.33 nM 0.09% | 100 nM 1.62% | 833.33 nM 1.05% | 10000 nM 0.17%

C=CC[C@]1(O)CC[C@H]2[C@@H]3CCC4=CC(=O)CCC4=C3C=C[C@@]21C [altrenogest]
inactive: 1 nM -0.68% | 8.33 nM -1.12% | 100 nM -0.94% | 833.33 nM 0.13% | 10000 nM 4.81%

Cc1c(F)cc(C(=O)NC2CC2)cc1-c1c(F)cn2c(C(C)(C)C)nnc2c1F
inactive: 1 nM -1.55% | 8.33 nM -0.6% | 100 nM -3.43% | 833.33 nM 0.89% | 10000 nM -0.19%

Oc1nc(O)c2cn[nH]c2n1 [oxypurinol]
inactive: 1 nM -1.15% | 8.33 nM -1.53% | 100 nM -2.43% | 833.33 nM -2.52% | 10000 nM 1.11%
